Laboratory results reported in ChEMBL document CHEMBL1157539, “Thousands of chemical starting points for antimalarial lead identification” (Nature, 2010).
Screen size: about 13,000 compounds; fewer than 10 showed an effect of 50% or more. The list is a sample of the results.

test system: Plasmodium falciparum; assay: GSK_TCMDC: Inhibition of Plasmodium falciparum 3D7 LDH activity, using an LDH reporter assay. Test compounds present at 2uM; type: functional, organism-based

SMILES | inhibition [%]
Fc1ccc(C=NN=c2cc[nH]c3ccccc23)cc1 | 4
COc1ccc(OCCCCON2C(=N)N=C(N)NC2(C)C)cc1 | 4
COc1cccc(CCN(Cc2ccccc2-c2ccc(CNC3CC(C)(C)NC(C)(C)C3)cc2)C(=O)NC2CCCCC2)c1 | 0
N#Cc1ccc(N2C[C@@H](OCc3ccccc3)C[C@H]2C(=O)NCCC(c2ccccc2)c2ccccc2)c2ccccc12 | 0
CCCCCCOc1ccc(C(=O)N(Cc2ccccc2)c2c(-c3ccccc3)nc3cc(C)ccn23)cc1 | 3
CCc1cccc2sc(N3CCN(C(=O)c4ccc([N+](=O)[O-])o4)CC3)nc12 | 0
CCOc1c(CCNCCCCNCCc2ccc3ccccc3c2OCC)ccc2ccccc12 | 0
CN1CCC(Oc2ccc(CN3CC[C@H](NC(=O)c4ccc(Cl)c(F)c4)C3)c3ccccc23)C1 (stereo partly drawn) | 3
CCN(CC)CCN(Cc1ccc(-c2ccc(C(F)(F)F)cc2)cc1)C(=O)Cn1c(CCc2ccccc2F)nc(=O)c2ccccc21 | 0
Cc1cccc2nc(-c3cccc(-c4ccc(NC(=O)c5ccoc5)cc4)c3)[nH]c12 | 0
O=c1cc(NCCCNCc2cccc(OC(F)(F)F)c2)[nH]c2ccccc12 | 0
O=C(Nc1ccc2c(c1)CCC2)N[C@H]1CCN(Cc2ccc(OCCCN3CCCCC3)cc2)C1 | 0
CCN1CCC(N(Cc2ccc(-c3ccc(C(F)(F)F)s3)cc2)C(=O)Cn2c(CCc3cccc(F)c3F)nc(=O)c3ccccc32)CC1 | 7
Fc1ccc2[nH]c(-c3cccc(-c4ccc(CNCc5cnn(-c6ccccc6)n5)cc4)c3)nc2c1 | 0
CNCCNCc1ccc(-c2ccc(-c3nc4cc(F)ccc4[nH]3)cc2)cc1 | 4
O=C1C(=Cc2c(O)ccc3ccccc23)SC(=NCc2ccccc2)N1Cc1ccccc1 | 0
COC(=O)c1cccc(CNCc2cccc(-c3ccc(-c4nc5cccc(C)c5[nH]4)s3)c2)c1 | 1
CCN1CCC(N(Cc2ccc(-c3ccc(C(F)(F)F)cc3)cc2)C(=O)Cn2c(CCc3cccc(F)c3F)nc(=O)c3ccccc32)CC1 | 3
Cc1cccc2nc(-c3cccc(-c4ccc(NC(=O)c5cnccc5C(F)(F)F)cc4)c3)[nH]c12 | 0
CCOC(=O)NC1=NC(C)(C)N(OCCCOc2ccc(C)cc2C)C(NC(=O)OCC)=N1 | 7
CS(=O)(=O)c1cc2c(Nc3ccc(N4CCOCC4)cc3)c(C(N)=O)cnc2cc1Br | 0
COc1ccc2nccc(N3CCC(CCNCc4cc5c(cn4)OCCO5)CC3)c2c1 | 6
O=C(Nc1cccc(F)c1)N1CCC(CN2CCOC(c3ccccc3)(c3ccccc3)C2)CC1 | 7
